Among the data in the antibiotic and cytotoxicity screens of Wong et al. (2023) are cytotoxicity call values, retold here.

In all, about 39,000 compounds went through this assay and about 3,300 (8.5%) were called active. The list comes from a sample in which actives are over-represented; it also holds similar structures and randomly drawn compounds.

The test relates to HepG2. The test is described as follows: cytotoxicity call (relative viability < 0.9). The following applies: 10 µM.
`CNC(=O)Nc1ccc(-c2nc(N3C[C@H]4CC[C@@H](C3)O4)c3cnn(C4CCC5(CC4)OCCO5)c3n2)cc1`: the cytotoxicity call was “inactive”.
Under `C[C@@H]1CCCCO[C@@H](CN(C)Cc2ccc(C(F)(F)F)cc2)[C@@H](C)CN([C@@H](C)CO)C(=O)c2cc(NC(=O)C3CCCCC3)ccc2O1` stands “inactive”; under `C=CCC[C@@H](Cc1ccc(F)cc1)C(=O)OC[C@@H](NC(=O)[C@@H](CC=C)CC(=O)N(CCO)Cc1ccccc1)C(C)(C)C`, “inactive”; under `C[C@@H]1CN([C@@H](C)CO)C(=O)c2cccc(NC(=O)C3CCCCC3)c2O[C@@H]1CN(C)S(=O)(=O)c1cn(C)cn1`, “inactive”.
Under `C[C@@H]1CN([C@H](C)CO)C(=O)Cc2cc(N(C)C)ccc2O[C@@H]1CN(C)S(=O)(=O)c1cn(C)cn1` stands “inactive”; under `COC(=O)c1[nH]c(C(=O)OC)c(O)c1O`, “inactive”; under `COCC#Cc1ccc2c(c1)O[C@@H](CN(C)S(=O)(=O)c1cccc(OC)c1)[C@H](C)CN([C@@H](C)CO)S2(=O)=O`, “inactive”.
Under `CC(C)NC(=O)N(C)C[C@@H]1OCCCC[C@@H](C)Oc2ccc(NC(=O)Nc3cccc4ccccc34)cc2C(=O)N([C@H](C)CO)C[C@@H]1C` stands “inactive”; under `C[C@H](CO)N1C[C@H](C)[C@@H](CN(C)C(=O)Nc2ccc(F)cc2)Oc2c(NS(C)(=O)=O)cccc2C1=O`, “inactive”.
As to `O=C(CN1CCOCC1)N[C@H]1CC[C@@H](CCNS(=O)(=O)c2ccccc2F)O[C@@H]1CO`, the cytotoxicity call is “inactive”.
Under `CSCc1nc(=O)cc(C(=O)O)[nH]1` stands “inactive”; under `COCC#Cc1ccc2c(c1)O[C@H](CN(C)C(=O)C1CCCCC1)[C@H](C)CN([C@@H](C)CO)S2(=O)=O`, “inactive”; under `C[C@H](CO)N1C[C@H](C)[C@@H](CN(C)S(=O)(=O)c2cn(C)cn2)Oc2ccc(NC(=O)CCN3CCOCC3)cc2C1=O`, “inactive”.
Under `COc1ccc2ccccc2c1-c1c(OC)ccc2ccccc12` stands “inactive”.
Under `C[C@@H]1CCCCO[C@H](CN(C)Cc2ccccc2)[C@@H](C)CN([C@@H](C)CO)C(=O)c2cc(NC(=O)Nc3ccc(C(F)(F)F)cc3)ccc2O1` stands “active”; under `COc1ccc(NC(=O)Nc2ccc3c(c2)C(=O)N([C@@H](C)CO)C[C@@H](C)[C@@H](CN(C)Cc2ccc(C(F)(F)F)cc2)OCCCC[C@@H](C)O3)cc1`, “inactive”; under `C[C@]12C(=O)N(CCCCCO)[C@@H]3C(=O)N(c4ccc(Cl)cc4)CC=C[C@]31O[C@@H]1/C=C\CCCOC(=O)[C@H]12`, “inactive”.
On to `COc1ccc(S(=O)(=O)Nc2ccc3c(c2)C(=O)N([C@@H](C)CO)C[C@H](C)[C@H](CN(C)Cc2ccc(Cl)c(Cl)c2)O3)cc1`, for which the cytotoxicity call was “inactive”.
In the case of `COc1cccc(C(=O)Nc2ccc3c(c2)C(=O)N(C)[C@H]2CC[C@H](CC(=O)NCC4CC4)O[C@@H]2CO3)c1`, the cytotoxicity call is “inactive”.
Under `C[C@@H]1CCCCO[C@@H](CN(C)C(=O)CCC(F)(F)F)[C@@H](C)CN([C@H](C)CO)C(=O)c2cc(NC(=O)Nc3ccccc3)ccc2O1` stands “inactive”.
`C[C@H]1CN([C@@H](C)CO)C(=O)c2cc(NS(=O)(=O)c3cn(C)cn3)ccc2O[C@@H]1CN(C)S(=O)(=O)c1ccc(Cl)cc1`: the cytotoxicity call was “inactive”.
Under `COCCNC(=O)C[C@H]1C[C@H]2c3cc(NC(=O)CN(C)C)ccc3O[C@H]2[C@@H](CO)O1` stands “inactive”; under `Cc1noc(C)c1NC(=O)Nc1ccc2c(c1)C(=O)N([C@H](C)CO)C[C@@H](C)[C@H](CN(C)Cc1ccc(Cl)c(Cl)c1)OCCCC[C@H](C)O2`, “inactive”.
Under `C=CC[C@H](CC(=O)NCCO)C(=O)NC[C@H](OC(=O)[C@@H](CC=C)CC(=O)OC(C)(C)C)c1ccccc1` stands “inactive”; under `Cc1c(N)nc([C@H](CC(N)=O)NC[C@H](N)C(N)=O)nc1C(=O)N[C@H](C(=O)N[C@H](C)[C@@H](O)[C@H](C)C(=O)N[C@H](C(=O)NCCc1nc(-c2nc(C(=O)NCCCNCCCCN)cs2)cs1)[C@@H](C)O)[C@@H](O[C@@H]1O[C@@H](CO)[C@@H](O)[C@H](O)[C@@H]1O[C@@H]1O[C@H](CO)[C@@H](O)[C@H](OC(N)=O)[C@@H]1O)c1c[nH]cn1`, “inactive”.
Under `COc1ccc(CN(C)C[C@H]2OCCCC[C@@H](C)Oc3ccc(NC(=O)Nc4ccc(C(F)(F)F)cc4)cc3C(=O)N([C@H](C)CO)C[C@@H]2C)cc1` stands “active”; under `C[C@@H]1CCCCO[C@@H](CN(C)S(=O)(=O)c2ccc(F)cc2)[C@H](C)CN([C@H](C)CO)C(=O)c2cc(NC(=O)C3CCCCC3)ccc2O1`, “active”.
Turning to `COc1ccc(S(=O)(=O)Nc2cccc3c2O[C@H](CN(C)S(=O)(=O)c2c(C)noc2C)[C@@H](C)CN([C@H](C)CO)C3=O)cc1`, the cytotoxicity call was “inactive”.
Consider `C[C@H](CO)N1C[C@H](C)[C@@H](CN(C)S(=O)(=O)c2ccccc2)Oc2cc(C#Cc3ccncc3)ccc2S1(=O)=O`, for which the cytotoxicity call was “active”.
Under `COc1ccc(S(=O)(=O)N(C)C[C@H]2OCCCC[C@H](C)Oc3ccc(NC(=O)CCC(F)(F)F)cc3C(=O)N([C@@H](C)CO)C[C@@H]2C)cc1` stands “inactive”; under `O=C(Nc1ccccc1)Nc1ccc(Nc2ccccc2)cc1`, “active”; under `C[C@H]1CN([C@@H](C)CO)C(=O)c2cc(NC(=O)Nc3ccc(C(F)(F)F)cc3)ccc2O[C@@H]1CN(C)Cc1ccc(C(F)(F)F)cc1`, “active”.
Under `C[C@H](CO)N1C[C@H](C)[C@H](CN(C)CC2CCCCC2)OCCCC[C@H](C)Oc2ccc(NS(=O)(=O)c3ccc(F)cc3)cc2C1=O` stands “active”.
`Cn1c(=O)n2n(c1=O)[C@H](C1CC1)C=C1CN3[C@@H]([C@H](Cc4ccccc4)OC(=O)[C@@H]3Cc3ccc(-n4cc(CCC(=O)NO)nn4)cc3)[C@@H]12`: the cytotoxicity call was “inactive”.
For the molecule `C[C@@H]1CN([C@@H](C)CO)S(=O)(=O)c2ccc(Br)cc2O[C@@H]1CN(C)C(=O)NC1CCCCC1`, the cytotoxicity call was “inactive”.
Under `COc1ccc(CNC(=O)c2cc3c(c(-c4cccc(-c5ccc(C#N)cc5)c4)n2)[C@H](CCO)N([S@@](=O)C(C)(C)C)C3)cc1` stands “inactive”; under `Cc1ccc(S(=O)(=O)N(C)C[C@H]2Oc3ccc(NS(=O)(=O)c4ccccc4)cc3CC(=O)N([C@H](C)CO)C[C@@H]2C)cc1`, “inactive”; under `O=C(O)c1ccnc(C(=O)O)c1`, “inactive”.
As to `COc1ccc2c3c(n(c2c1)C)[C@@H](CO)N(C[C@]13CCN(CC1)C(=O)c1cnccn1)C(=O)c1cnccn1`, the cytotoxicity call was “inactive”.
`C[C@H](CO)N1C[C@H](C)[C@@H](CN(C)Cc2ccc(Oc3ccccc3)cc2)Oc2c(NC(=O)CCCCCC(=O)Nc3ccccc3N)cccc2C1=O`: the cytotoxicity call is “inactive”.
